According to ChEMBL document CHEMBL3433997, “St. Jude Leishmania screening dataset” (2016):

target: Solute carrier family 2, facilitated glucose transporter member 1 (Homo sapiens) (UniProt P11166); test: ST_JUDE_LEISH: Cytotoxicity at 2uM final concentration against transgenic Leishmania Mexicana promastigotes LmGLUT1 that are glucose transport deficient and complemented with the human glucose transporter GLUT1. Activity is measured by DNA content using SYBR green in vitro; format: functional
Sequence (P11166 whole entry): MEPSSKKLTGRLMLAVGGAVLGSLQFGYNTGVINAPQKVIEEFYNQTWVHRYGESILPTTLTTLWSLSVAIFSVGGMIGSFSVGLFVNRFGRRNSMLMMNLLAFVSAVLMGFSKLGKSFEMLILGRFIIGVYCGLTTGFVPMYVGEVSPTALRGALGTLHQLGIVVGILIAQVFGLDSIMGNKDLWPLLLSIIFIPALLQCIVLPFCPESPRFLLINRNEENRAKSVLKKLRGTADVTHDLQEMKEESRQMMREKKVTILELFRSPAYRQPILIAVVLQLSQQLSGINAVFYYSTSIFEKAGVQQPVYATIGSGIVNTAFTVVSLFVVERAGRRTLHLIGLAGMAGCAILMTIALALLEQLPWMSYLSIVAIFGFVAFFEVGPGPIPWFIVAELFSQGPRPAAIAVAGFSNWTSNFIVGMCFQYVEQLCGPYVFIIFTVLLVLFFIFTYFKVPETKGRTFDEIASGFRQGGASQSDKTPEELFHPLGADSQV

In order of falling inhibition:
1. O=C(N[C@@H](Cc1ccccc1)CN1CCC(Oc2ccc(F)cc2)CC1)c1ccc(OCCCN2CCCCC2)cc1  30.5%
2. Cc1cc(CN2CCC(C(=O)Nc3ccc(-c4nc5ccccc5[nH]4)cc3)CC2)oc1C  13.2%
3. CC(C)(C)c1ccc(CN2CCC(NC(=O)c3ccc(-c4ccccc4Cl)s3)CC2)cc1  10.1%
4. CNc1ccc(CNCc2cccc(-c3ccc(-c4nc5cccc(C)c5[nH]4)cc3)c2)cc1  7.63%
5. COc1cccc(CCNCc2ccc(-c3cccc(CNC4CCCC4)c3)cc2)c1  7.38%
6. Cc1cc(N2CCN(C(=O)OC(C)(C)C)CC2)ccc1N  6.77%
7. COc1ccc(Nc2cc(C)nc(NCc3ccc4c(c3)OCO4)n2)cc1  5.82%
8. CN1CCCN(Cc2ccc(-c3ccc(NS(=O)(=O)c4cccc5cccnc45)cc3)cc2)CC1  5.67%
9. Cc1ccc(-c2nc(NC(=O)Nc3ccc(C(F)(F)F)cc3)sc2C)cc1Cl  5.17%
10. c1cncc(NCc2ccc(-c3cc4ccncc4cc3OC3CCNCC3)s2)c1  4.74%
11. O=C(/C=C/c1ccc(Cl)c(Cl)c1)N1CCC(CN2CCC(c3c[nH]c4cnccc34)CC2)CC1  4.52%
12. CN(C)CCNC(=O)[C@H](CC1CCCCC1)NC(=O)c1ccc(O)c(-c2ccc(Cl)c(Cl)c2)c1  4%
13. CS(=O)(=O)c1ccc(-c2cncc(Cl)n2)cc1  3.73%
14. Cc1noc(C)c1-c1ccc2c(Nc3ccc(C(F)(F)F)cc3)c(C(N)=O)cnc2c1  3.49%
15. COc1ccc(NC(=O)/C=C/c2ccccc2Cl)cc1OCCN1CCC(N2CCCC2)CC1  2.99%
16. Cc1c[nH]c2cc(/C=C/C(=O)NC3CCC(CCN4CCc5ccc(C#N)cc5CC4)CC3)ccc12 (stereo not given)  2.72%
17. Cc1[nH]c(C)c(-c2ccc(-c3ccccc3C(F)(F)F)nc2)c(=O)c1Br  2.64%
18. O=C(/C=C/c1ccc(Cl)c(Cl)c1)NCCCCCN1CCC(NC(=O)Nc2cccc(F)c2)CC1  2.32%
19. Cc1ccccc1Oc1nc2ccccc2nc1SCC(=O)NC(C)C  2.29%
20. CS(=O)(=O)N1CC2(CCN(CCC(NC(=O)/C=C/c3ccccc3)c3ccc(Cl)c(Cl)c3)CC2)c2ccccc21 (stereo not given)  2.11%
21. Oc1ccc(Br)cc1-c1nc2ccc(Cl)cc2nc1-c1cc(Br)ccc1O  1.9%
22. CC(=O)c1ccc2c(c1)C(NC(=O)c1cccc(Cl)c1Cl)C(CO)C(C)(C)O2 (stereo not given)  1.76%
23. CN(C)CCNc1ncnc2c1[nH]c1ccc(Br)cc12  1.62%
24. N#CC(CC(=O)c1ccc(Cl)cc1)c1cccc(F)c1 (stereo not given)  1.46%
25. Cc1cc(N/N=C/c2cccc([N+](=O)[O-])c2)c2ccccc2n1  1.39%
26. O=C(Nc1ccc2c(c1)CCN2C1CCN(Cc2ccc(C(F)(F)F)cc2F)C1)c1ccco1 (stereo not given)  1.38%
27. Clc1ccc2c(NN=Cc3cccs3)ccnc2c1  1.34%
28. COc1cc2nc(N3CCN(c4cc(C)ccc4C)CC3)nc(N)c2cc1OC  1.13%
29. Cc1ccc(C)c2c1[nH]c1ccc(C3=NCCN3)cc12  0.89%
30. CC(=O)Nc1nnc(SCc2c(C)cc(C(C)(C)C)cc2C)s1  0.82%
31. Cc1cc2nc(-c3ccc(/C=C/C(=O)NC4CCCCC4)cc3)[nH]c2cc1C  0.61%
32. O=C(NCc1cc2c(cc1Cl)OCO2)c1ccc(CNC2CCN(Cc3ccccc3)CC2)cc1  0.15%
33. Cc1cc(C)c(C(=O)Nc2n[nH]c3nnc(-c4cccc(F)c4F)cc23)c(C)c1  0.09%
34. Cc1cccc(Cl)c1S(=O)(=O)Nc1cccc(CCN2CCC(N3CCCCC3)CC2)c1  -0.03%
35. COC(=O)c1cc2cccc(NC[C@@H](C)NC[C@H](O)c3cccc(Cl)c3)c2[nH]1  -0.1%
36. O=C(Cc1cccc(O)c1)Nc1ccc(-c2cccc(-c3nc4cc(C(F)(F)F)ccc4[nH]3)c2)cc1  -0.18%
37. COc1cc(NC(=O)c2cccc([N+](=O)[O-])c2)cc(S(=O)(=O)c2ccc(Cl)cc2)c1  -0.46%
38. CC(C)(C)c1ccc(-c2nc3c(ccc4nc(N)nc(N)c43)[nH]2)cc1  -1%
39. Cc1nc2nc(N)nc(N)c2c(C)c1Cc1cccc(C(F)(F)F)c1  -1.41%
40. O=C(N[C@@H](CC1CCCCC1)C(=O)NC1CCCCC1)c1ccc(O)c(-c2cccc(C(F)(F)F)c2)c1  -2.73%

target: Hexose transporter 1 (Plasmodium falciparum) (UniProt O97467); test: ST_JUDE_LEISH: Cytotoxicity at 2uM final concentration against transgenic Leishmania Mexicana promastigotes LmPfHT that are glucose transport deficient and complemented with the Plasmodium falciparum hexose transporter. Activity is measured by DNA content using SYBR green in vitro; format: functional

In order of rising inhibition:
1. CC(=O)Nc1nnc(SCc2c(C)cc(C(C)(C)C)cc2C)s1  -2.97%
2. Cc1nc2nc(N)nc(N)c2c(C)c1Cc1cccc(C(F)(F)F)c1  -2.48%
3. CC(C)(C)c1ccc(-c2nc3c(ccc4nc(N)nc(N)c43)[nH]2)cc1  -1.54%
4. N#CC(CC(=O)c1ccc(Cl)cc1)c1cccc(F)c1 (stereo not given)  -1.27%
5. O=C(N[C@@H](CC1CCCCC1)C(=O)NC1CCCCC1)c1ccc(O)c(-c2cccc(C(F)(F)F)c2)c1  -1.15%
6. COc1cc(NC(=O)c2cccc([N+](=O)[O-])c2)cc(S(=O)(=O)c2ccc(Cl)cc2)c1  -1.02%
7. Cc1cccc(Cl)c1S(=O)(=O)Nc1cccc(CCN2CCC(N3CCCCC3)CC2)c1  -0.24%
8. Cc1cc(C)c(C(=O)Nc2n[nH]c3nnc(-c4cccc(F)c4F)cc23)c(C)c1  -0.09%
9. COc1cc2nc(N3CCN(c4cc(C)ccc4C)CC3)nc(N)c2cc1OC  0.08%
10. CS(=O)(=O)N1CC2(CCN(CCC(NC(=O)/C=C/c3ccccc3)c3ccc(Cl)c(Cl)c3)CC2)c2ccccc21 (stereo not given)  0.3%
11. O=C(Nc1ccc2c(c1)CCN2C1CCN(Cc2ccc(C(F)(F)F)cc2F)C1)c1ccco1 (stereo not given)  0.47%
12. O=C(NCc1cc2c(cc1Cl)OCO2)c1ccc(CNC2CCN(Cc3ccccc3)CC2)cc1  0.96%
13. Cc1cc(N/N=C/c2cccc([N+](=O)[O-])c2)c2ccccc2n1  1.27%
14. Clc1ccc2c(NN=Cc3cccs3)ccnc2c1  1.3%
15. Cc1ccc(C)c2c1[nH]c1ccc(C3=NCCN3)cc12  1.39%
16. Oc1ccc(Br)cc1-c1nc2ccc(Cl)cc2nc1-c1cc(Br)ccc1O  1.4%
17. O=C(Cc1cccc(O)c1)Nc1ccc(-c2cccc(-c3nc4cc(C(F)(F)F)ccc4[nH]3)c2)cc1  1.54%
18. COC(=O)c1cc2cccc(NC[C@@H](C)NC[C@H](O)c3cccc(Cl)c3)c2[nH]1  1.58%
19. Cc1ccc(-c2nc(NC(=O)Nc3ccc(C(F)(F)F)cc3)sc2C)cc1Cl  1.68%
20. Cc1c[nH]c2cc(/C=C/C(=O)NC3CCC(CCN4CCc5ccc(C#N)cc5CC4)CC3)ccc12 (stereo not given)  1.75%
21. Cc1cc2nc(-c3ccc(/C=C/C(=O)NC4CCCCC4)cc3)[nH]c2cc1C  1.82%
22. O=C(/C=C/c1ccc(Cl)c(Cl)c1)NCCCCCN1CCC(NC(=O)Nc2cccc(F)c2)CC1  1.97%
23. Cc1ccccc1Oc1nc2ccccc2nc1SCC(=O)NC(C)C  2.25%
24. CN(C)CCNC(=O)[C@H](CC1CCCCC1)NC(=O)c1ccc(O)c(-c2ccc(Cl)c(Cl)c2)c1  2.85%
25. O=C(/C=C/c1ccc(Cl)c(Cl)c1)N1CCC(CN2CCC(c3c[nH]c4cnccc34)CC2)CC1  3.14%
26. Cc1noc(C)c1-c1ccc2c(Nc3ccc(C(F)(F)F)cc3)c(C(N)=O)cnc2c1  3.21%
27. CS(=O)(=O)c1ccc(-c2cncc(Cl)n2)cc1  3.42%
28. Cc1[nH]c(C)c(-c2ccc(-c3ccccc3C(F)(F)F)nc2)c(=O)c1Br  3.67%
29. CN1CCCN(Cc2ccc(-c3ccc(NS(=O)(=O)c4cccc5cccnc45)cc3)cc2)CC1  3.68%
30. CC(=O)c1ccc2c(c1)C(NC(=O)c1cccc(Cl)c1Cl)C(CO)C(C)(C)O2 (stereo not given)  3.84%
31. COc1ccc(NC(=O)/C=C/c2ccccc2Cl)cc1OCCN1CCC(N2CCCC2)CC1  3.87%
32. COc1ccc(Nc2cc(C)nc(NCc3ccc4c(c3)OCO4)n2)cc1  4.09%
33. CN(C)CCNc1ncnc2c1[nH]c1ccc(Br)cc12  4.67%
34. COc1cccc(CCNCc2ccc(-c3cccc(CNC4CCCC4)c3)cc2)c1  5.19%
35. c1cncc(NCc2ccc(-c3cc4ccncc4cc3OC3CCNCC3)s2)c1  5.2%
36. CNc1ccc(CNCc2cccc(-c3ccc(-c4nc5cccc(C)c5[nH]4)cc3)c2)cc1  5.63%
37. CC(C)(C)c1ccc(CN2CCC(NC(=O)c3ccc(-c4ccccc4Cl)s3)CC2)cc1  7.04%
38. Cc1cc(N2CCN(C(=O)OC(C)(C)C)CC2)ccc1N  8.78%
39. O=C(N[C@@H](Cc1ccccc1)CN1CCC(Oc2ccc(F)cc2)CC1)c1ccc(OCCCN2CCCCC2)cc1  10.5%
40. Cc1cc(CN2CCC(C(=O)Nc3ccc(-c4nc5ccccc5[nH]4)cc3)CC2)oc1C  16%
